Laboratory results taken from PubChem BioAssay (NCI).
About 83,000 compounds went through this panel and 20% of them were active in at least one assay; those are over-represented in the sample as a whole.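 Each cell line was grown in a 96-well plate and treated with one concentration of compound for 48 hours. Values below 10 were considered active.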 Unmarked numbers belong to inactive results. Active and inactive are the calls of the source.

Tests used:
Test in all cases: NCI-60 one-dose screen, 48 h (100 = growth as untreated, 0 = no growth, -100 = all killed)
Conditions in all cases: 10 µM unless noted
NCI-H23 lung = test system: NCI-H23 lung
NCI-H226 lung = test system: NCI-H226 lung
NCI-H322M lung = test system: NCI-H322M lung
HOP-62 NSCLC = test system: HOP-62 NSCLC
NCI-H460 lung = test system: NCI-H460 lung
HOP-92 NSCLC = test system: HOP-92 NSCLC
NCI-H522 lung = test system: NCI-H522 lung
A549/ATCC NSCLC = test system: A549/ATCC NSCLC
786-0 renal = test system: 786-0 renal
COLO 205 colon = test system: COLO 205 colon

| Compound | growth (NCI-H23 lung) | growth (NCI-H226 lung) | growth (NCI-H322M lung) | growth (HOP-62 NSCLC) | growth (NCI-H460 lung) | growth (HOP-92 NSCLC) | growth (NCI-H522 lung) | growth (A549/ATCC NSCLC) | growth (786-0 renal) | growth (COLO 205 colon) |
| --- | --- | --- | --- | --- | --- | --- | --- | --- | --- | --- |
| COC(=O)Nc1nc2ccc(C(=O)c3ccc(N(C)C4COC4)cc3)cc2[nH]1 | 30.5% | 67.2% | 48.3% | 10.2% | 3.28% (active) | 46.8% | -31.5% (active) | 14.9% | 27.8% |  |
| Cc1sc2c(c1C)c(=O)nc1c(-c3nc4ccccc4s3)n[nH]n12 | 88.7% | 87.4% | 96.2% | 90.1% | 96.7% | 88.7% | 90.8% | 97.2% | 105% |  |
| C[C@H](NC(=O)c1c(N)nn2cccnc12)c1cc2cccc(C#Cc3cnn(C)c3)c2c(=O)n1-c1ccccc1 | 40.9% | 70.3% | 53.6% | 11.8% | 30.4% | 9.5% (active) | 14.1% | 20.3% | 19.1% |  |
| Cc1cc(-c2cc(OC(=O)c3ccccc3)ccc2Cl)cc2nnc(Nc3ccc(OCCN4CCCC4)cc3)nc12 | 78.9% | 78.6% | 102% | 50.2% | 81.6% | 40.8% | 49.2% | 69.4% | 98.9% |  |
| CC(=O)NCC(=O)N1[C@@H]2CC[C@H]1c1ccc(Nc3ncc(C(F)(F)F)c(NC4CCC4)n3)cc12 | 27.9% [2.5 µM] | 42.8% [2.5 µM] | 14.2% [2.5 µM] | 23% [2.5 µM] | 16.3% [2.5 µM] | -1.13% [2.5 µM] (active) | 46.1% [2.5 µM] | 34% [2.5 µM] | 42.4% [2.5 µM] |  |
| Cc1ccc(-[n+]2c3cc(N)c(C)cc3nc3cc(C)c(Nc4ccccc4)cc32)cc1 | -74.4% (active) | -67% (active) | -53.1% (active) | -64.9% (active) | -48.2% (active) | -60.5% (active) | -48.8% (active) | -18.9% (active) | -93% (active) | -94.9% (active) |
| COc1cc(C2CC(c3ccc(Cl)cc3)=NN2c2ccc(Cl)cc2)cc(OC)c1OC (stereo unspecified) | 97.4% | 88.4% | 91.1% | 100% | 97.1% | 57.7% | 88.9% | 93.9% | 98.8% |  |
| Cn1cc(-c2[nH]c3cc(NC(=O)[C@H](N)C4CCCCC4)cc4c3c2C=NNC4=O)cn1 | -12.7% (active) | 26.1% | 16.1% | -11.3% (active) | 11.6% | -25.2% (active) | -66% (active) | 14% | -18.9% (active) | -78.4% (active) |
| CC(C)Nc1cc(-c2c[nH]c(C(=O)N[C@H](CO)c3cccc(Cl)c3)c2)c(Cl)cn1 | 19.9% | 38% | 17.5% | 28.6% | 25.2% | -18.5% (active) | 22.2% | 14.8% | 42.4% |  |
| CNC(=O)c1cc(Oc2cccc3nc(Nc4ccc(Cl)c(F)c4)ccc23)ccn1 | 62.4% | 43.4% | 78.8% | 34.8% | 60.6% | 9.48% (active) | 52.7% | 61.3% | 41.7% |  |
| COc1ccc(CCCc2c3[n+](cc4c(OC)c(OC)ccc24)CCc2cc4c(cc2-3)OCO4)cc1 | 47.4% | 88.4% | 96.1% | 78.6% | 52.4% | 77.8% | 38.7% | 61.2% | 92.2% |  |
| CC1(O)CCC(Nc2cc(-c3ccc(C(F)(F)F)cc3)c(C#N)c3nc4ccccc4n23)CC1 (stereo unspecified) | 81.9% | 71% | 89.9% | 64.7% | 68.7% | 52.5% | 63.2% | 56% | 70.7% | 61% |
| CNC(=O)CN1CCC(Oc2cc3c(Nc4cccc(Cl)c4F)ncnc3cc2OC)CC1 | 79.7% | 76.7% | -5.06% (active) | 38.3% | 89.9% | 25.1% | 5.87% (active) | 28.3% | 51.8% | 61.3% |
| CSc1nc2ncnc(SC)c2[nH]1 | 96.1% | 98.2% | 101% | 77.8% | 109% | 98.7% | 76% | 62.3% | 98.9% | 103% |
| COc1ccc2c(c1)cn1c3ccc(O)cc3nc(N)c21 | 25.5% | 45.2% | 40.2% | 25.1% | 8.48% (active) | 17.2% | 14.2% | 38% | 18.5% | 9.91% (active) |
| Cc1c(Cn2c(C)nc3c(C(=O)O)cc(N4CCOCC4)cc32)cccc1C(F)(F)F | 105% | 114% | 98.8% | 79% | 102% | 88.3% | 62.9% | 89.7% | 95.8% | 108% |
| COc1cc(Nc2c(C#N)cnc3cc(OCCCN4CCN(C)CC4)c(OC)cc23)c(Cl)cc1Cl | 61.5% | 78.4% | 13.3% | 61.3% | 38.6% | 98% | 14.5% | 36.1% | 67.7% | 6.9% (active) |
| Cc1cc(N(CCNc2ccnc3cc(Cl)ccc23)Cc2ccc3c(c2)OCO3)nc(N2CCN(C)CC2)n1 | 56.6% | 75.7% | 41.5% | 0.334% (active) | 18.2% | -10.2% (active) | 7.7% (active) | 26% | -6.41% (active) | -67.1% (active) |
| Cc1cccc(Cl)c1NC(=O)c1cnc(Nc2cc(N3CCOCC3)cc(N3CCOCC3)c2)s1 | 73.8% | 68.6% | -10.4% (active) | 4.81% (active) | 51.2% | -42.1% (active) | -9.13% (active) | 10.7% | 17.1% | -4.18% (active) |
| CC(=O)c1cnc2ccc(-c3cc(Cl)c(O)c(Cl)c3)nc2c1NC1CCC(CN(C)C)CC1 (stereo unspecified) | -54.3% [2.5 µM] (active) | -16.3% [2.5 µM] (active) | -37.7% [2.5 µM] (active) | -34.4% [2.5 µM] (active) | -51.8% [2.5 µM] (active) | -20.3% [2.5 µM] (active) | -75.5% [2.5 µM] (active) | -8.85% [2.5 µM] (active) | -48.3% [2.5 µM] (active) | -94.2% [2.5 µM] (active) |
| CNC(=O)c1cc(Oc2cccc3nc(Nc4ccc(Oc5ccccc5)cc4)ccc23)ccn1 | 78% | 66% | 99.9% | 92% | 61.9% | 71.2% | 62.7% | 58.3% | 72.5% | 46% |
| CC#CC(=O)N1CCC[C@H]1c1nc(-c2ccc(C(=O)Nc3ccccn3)cc2)c2c(N)nccn12 | 96.4% | 80.2% | 76.6% | 68.9% | 90.4% | 76.9% | 37.1% | 48.6% | 92.3% | 81.6% |
| COC(=O)[C@@H](OC)[C@@H]1Cc2cc3cc(OC4CC(OC5CC(O)C(O)C(C)O5)C(O)C(C)O4)c(C)c(O)c3c(O)c2C(=O)[C@H]1OC1CC(OC2CC(OC3CC(C)(O)C(O)C(C)O3)C(O)C(C)O2)C(O)C(C)O1 (stereo partly specified) | -47.3% (active) | -41.9% (active) | 12.3% | 6.33% (active) | 4.95% (active) | -15.6% (active) | -30.3% (active) | 8.71% (active) | 9.07% (active) | -37.2% (active) |
| COc1ccc(F)c(F)c1C(=O)c1cnc(NC2CCN(S(C)(=O)=O)CC2)nc1N | -36.5% (active) | 3.23% (active) | 2.76% (active) | -24.7% (active) | 3.3% (active) | -8.59% (active) | -29.5% (active) | 3.28% (active) | 14.4% | -79.7% (active) |
| C[C@@H](Nc1cc(F)cc(F)c1)c1cc(C(=O)N(C)C)cc2c(=O)cc(N3CCOCC3)oc12 | 76.6% | 83.7% | 31.5% | 59.3% | 43.1% | 27.3% | 59.7% | 34.9% | 12.7% | 46.6% |
| COC(=O)[C@H](Cc1ccc(O)cc1)NC(=O)[C@@H](OC)[C@@H]1Cc2cc3cc(OC4CC(OC5CC(O)C(O)C(C)O5)C(O)C(C)O4)c(C)c(O)c3c(O)c2C(=O)[C@H]1OC1CC(OC2CC(OC3CC(C)(O)C(O)C(C)O3)C(O)C(C)O2)C(O)C(C)O1 (stereo partly specified) | -38.6% (active) | -17.6% (active) | 11.1% | 19.3% | 6.99% (active) | 12.2% | -19.5% (active) | 4.32% (active) | 1.98% (active) | -22.8% (active) |
